In PubChem BioAssay AID1662 (Broad Institute, 2009):
In all, about 300,000 compounds went through this assay and about 4,000 (1.3%) were called active.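 Rule for the calls: active = mean replicate score, as percent of positive control median, at least 50; inconclusive = mean below 50 but one replicate at or above 50; inactive = mean and every replicate below 50.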 Shown is part of a subset that was picked to be rich in actives.

Test: S. pyogenes SKKanGAS growth inhibitors in kanamycin, primary screen, streptokinase expression inhibitor project, SKKanGAS strain, BacTiter-Glo luminescence (AID 1662);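 note: strain carries kanamycin resistance gene driven by streptokinase promoter and grows in 40 µg/ml kanamycin; loss of luminescence reflects streptokinase promoter inhibition or plain growth inhibition; 0% = median of DMSO wells and 100% = positive control at its reference dose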
Conditions: 6 h, at 7.5 µM, stronger effect = higher value

inhibition, inactive:
Cc1ccc(S(=O)(=O)/N=C(\CN2CCOCC2)N2CCOCC2)cc1 2.49%, Cc1ccsc1C(=O)OCC(=O)c1cc(C)n(CC2CCCO2)c1C (stereo not drawn) 9.42%, CCn1c(SCC(=O)NC2CC2)nnc1-c1ccccn1 0.558%, COc1ccccc1CCNC(=O)c1c(C)nn(CC(C)C)c1Cl -0.777%, CCc1nnc(NC(=O)C2CC(=O)N(c3ccc4c(c3)OCCO4)C2)s1 (stereo not drawn) -3.71%, CCCCCCCCc1c(O)nc(-n2[nH]c(C)c(CCO)c2=O)[nH]c1=O 9.64%, CCOC(=O)c1c(-c2ccccc2)oc2ccc(OCC(N)=O)cc12 -10.7%, Cc1ccccc1C(=O)Nc1ccccc1Sc1ccccc1 25.4%, Cc1ccc(/C=C/C(=O)Nc2ccc([N+](=O)[O-])c(NC(=O)/C=C/c3ccc(C)o3)c2)o1 6.98%, COC(=O)C1[C@H]2SC(C)(C)C(C(=O)OC)N2C(=O)N1Cc1nc2ccccc2s1 (stereo partly drawn) 6.63%, CCOCC(=O)Nc1ncc(S(=O)(=O)c2ccc([N+](=O)[O-])cc2)s1 -0.334%, COc1ccc(N(C(=O)c2snc(C(N)=O)c2N)C(C(=O)NC2CCCC2)c2ccco2)cc1OC (stereo not drawn) 2.77%, C#CCNC(=O)C1=C[C@@H](c2ccccc2)[C@H](CCCO)[C@@H](OCC)O1 0.924%, C/C(CC(C)C)=N\Oc1nc(C)cc(C)n1 -4.06%, Cc1cc(C)cc(C(=O)NC(CC(N)=O)c2ccc(N3CCC(N4CCCCC4)CC3)c([N+](=O)[O-])c2)c1 (stereo not drawn) -2.72%, CC1=C(C(=O)Nc2ccccc2)C(c2cccs2)C(C#N)=C(SCC#N)N1 (stereo not drawn) 15.4%, COc1ccc(C(=O)NC2=NCCS2)c(OC)c1 -2.91%, O=C(CSc1ccc(-c2ccc(Br)cc2)nn1)NCC1CCCO1 (stereo not drawn) -6.3%, Cc1ccc(S(=O)(=O)N2CCC(C(=O)OCC(=O)N(C)c3ccccc3)CC2)cc1C -2.14%, Nc1nonc1-n1nnc(C(=O)N/N=C/c2ccccc2O)c1CN1CCCC1 -2.71%, Nc1nc(SCC(=O)NNc2c(Cl)cc(Cl)cc2Cl)n[nH]1 7.52%, Cc1cc(C)c2nc(N(CCN(C)C)C(=O)/C=C/c3cccs3)sc2c1 3.15%, CC(C)c1nc2cc(C(=O)NC(C)c3cnn(C)c3)ccc2o1 (stereo not drawn) -0.746%, CCOC(=O)CSc1nnc(NC(=O)C2CC(=O)N(c3ccc(F)cc3)C2)s1 (stereo not drawn) 39.8%, Cc1ccccc1Nc1c([N+](=O)[O-])ccc2nonc12 4.67%, COCCCNC(=O)C1CC(=O)N(CCc2ccc(F)cc2)C1 (stereo not drawn) 1.79%, Cc1ccc(-c2nc3ccccc3[nH]2)cc1NC(=O)c1sc2ccccc2c1Cl 4.45%, CN(C)CCn1c2c(c(SCC(=O)NCc3ccccc3)nc1=O)CCC2 -2.81%, CC(C)C(=O)Nc1ccc2c3c(cccc13)CC2 -4.74%, CCOC(=O)c1ccc2c(c1)nc(SCC(=O)NC(C)C)n2CC -3.36%, COc1ccc(Cl)cc1C(=O)NNC(=S)NC1CCCC1 -3.8%, CC1(C)S[C@@H]2[C@H](N=CN3CCCCCC3)C(=O)N2[C@H]1C(=O)O -7.68%, CCOC(=O)N1CCN(c2cc(C)c([N+](=O)[O-])cc2F)CC1 15.6%, O=C(Nc1cccc(Cl)c1)Nc1nnc(-c2ccccc2)o1 5.48%, Cc1cc(C)c(NC(=O)C[N+](C)(C)CC(O)COc2cccc3ccccc23)c(C)c1 (stereo not drawn) 29%, O=C(Cc1ccc(S(=O)(=O)N2CCOCC2)s1)N1CCN(c2ccc(C(F)(F)F)cc2[N+](=O)[O-])CC1 3.49%, CSc1ncccc1C(=O)NCc1ccccc1Cl -1.26%, CC1(C)c2[nH]c3ccccc3c2C[C@H]2C(=O)N(N)CC(=O)N21 1.39%, CCc1nnc(NC(=O)c2cccc(S(=O)(=O)N(C)c3ccc(OC)cc3)c2)s1 4.1%, CSc1ccc(CNC(=O)c2ccc(NC(=O)C3=CSCCO3)cc2)cc1 -10.5%, COCc1ccc(C(=O)NC2CC(C)(C)Cc3c2cnn3-c2ccc(C)cc2)o1 (stereo not drawn) -6.03%, COc1ccc(NC(=O)CSc2nc3ccccc3c(=O)n2C)cc1 -4.23%, CCCC(=O)NC(Nc1ccccc1OC)C(Cl)(Cl)Cl (stereo not drawn) 1.6%, O=C(NCC(c1ccco1)N1CCc2ccccc2C1)c1ccccc1Cl (stereo not drawn) 17.4%, CCOc1ccc(C(=O)NC(=S)Nc2ccc(NC(=O)C(C)C)cc2)cc1[N+](=O)[O-] 19.7%, Oc1ccccc1C=NC1CCCCC1N=Cc1ccccc1O (stereo not drawn) -8.77%, COc1ccccc1C(C)NC(=O)Cc1ccsc1 (stereo not drawn) 5.44%, CN(C)CCCNC(=S)N1CCN(c2nc(-c3ccccc3)cs2)CC1 -0.915%, C/C(=N\Nc1cccc(C(=O)O)c1)c1ccc2c(c1)Nc1ccccc1S2 0.801%, O=C(Nc1ccc2ccccc2c1)/C(=C/c1cccc(Br)c1)NC(=O)c1ccco1 14.5%, COc1ccc(C(=O)NC2CC2)cc1OC1CCN(Cc2cnn(C)c2)CC1 7.48%, O=C(CCCO)N/N=C/c1cc(Br)ccc1O -3.72%, Cc1ccc(-n2[nH]c(C)c(/C=N/N3C(=O)c4cccc5cccc(c45)C3=O)c2=O)cc1 8.48%, CC(CC(=O)Nc1cc(C(F)(F)F)ccc1Cl)c1ccccc1 (stereo not drawn) 24.4%, CN(C)CCNC(=O)c1[nH]nc2c1CCc1ccccc1-2 -5.17%, Cc1cccn2c(CNCC(C)Oc3cccnc3)c(C(=O)N3CCOCC3)nc12 (stereo not drawn) -4.82%, C/C(=N\NC(=O)OC(C)(C)C)c1ccc[nH]1 -6.42%, Cc1nc(NC(=O)c2cccc(Cl)c2)sc1-c1csc(Nc2cccc(Cl)c2)n1 25.6%, Cn1ncc2c(NNC(=O)Cc3cccc4ccccc34)ncnc21 -0.379%, C=CCOc1cccc(C2C(C(=O)c3ccc(C)o3)=C(O)C(=O)N2c2nnc(C)s2)c1 (stereo not drawn) 7.43%, COc1ccccc1C1C(C(N)=O)=C(C)Nc2nc(CCCO)nn21 (stereo not drawn) -3.27%, COC(=O)C1=C(C)NC(=O)CC1c1ccccc1OC (stereo not drawn) 4.98%, Cc1cc(C(F)(F)F)nn1-c1nc(-c2ccco2)cc(C(F)(F)F)n1 7.56%, Cc1ccc(CNC(=O)CCN2C(=O)[C@@H]3Cc4ccccc4CN3C2=O)cc1 4.22%, COc1ccccc1N1CCN(c2ncnc3sc(C)c(-c4ccccc4)c23)CC1 35.4%, CC(C)CN(Cc1c(O)ccc2c(=O)c(-c3ccccc3)coc12)CC(C)C 0.595%, Fc1ccccc1CNC(=S)Nc1ccc(Cl)cc1 18%, CN(C)c1ccc(/C=N/N(Cc2ccccc2)c2ccccc2)cc1 -5.9%, CN(CCc1ccccn1)C(=O)c1ccc(OC2CCN(Cc3ccccn3)CC2)cc1 15.2%, COc1ccc(S(=O)(=O)N2CCOC23CCN(S(=O)(=O)c2ccc([N+](=O)[O-])cc2)CC3)cc1 2.41%, CC(=O)CCC(=O)c1ccc2ccccc2c1 3.19%, COCCN(CCOC)C(=S)Nc1ccccc1Cl -4.57%, Cc1nc2cc(C(F)(F)F)ccc2n1CCNc1nc(-c2cc(Cl)c(N)c(Cl)c2)cs1 34.8%, CCOC(=O)C(C)n1cnc2sc(C)c(C)c2c1=O (stereo not drawn) 2.1%

inhibition, active:
COc1ccc(-c2oc3ncn(Cc4ccco4)c(=N)c3c2-c2ccc(OC)cc2)cc1 55%, Cc1ccc2sc(NNC(=O)c3ccc4c(c3)OCCO4)nc2c1C 52.7%, Cc1cccc(OC(=O)c2sc3ncn(C)c(=O)c3c2C)c1 82.2%, CCCCCCCCCCCCC(NC(C)=O)(C(=O)OCC)C(=O)OCC 61.2%, CCCCCCc1cc2cc(-c3nnc(-c4ccccc4)o3)c(=O)oc2cc1O 62%, CCOC(=O)c1sc(=S)n2c1[nH]c(=O)c1ccc(C(=O)OC)cc12 66.6%, COc1cccc2sc(NNC(=O)c3nc4ccccc4s3)nc12 92.6%, Cc1ccc(C(C)C)cc1OCC(=O)Nc1ccccc1N1CCCC1 69.7%, O=C1c2ccccc2C2=Nc3ccccc3SC(c3ccccc3F)C12 (stereo not drawn) 52.9%, CCOc1ccc(C(=O)NC(=S)Nc2ccc(N3CCOCC3)c(Cl)c2)cc1[N+](=O)[O-] 84%, O=C(Nc1nnc(-c2ccccc2)o1)c1cc(-c2cccs2)nc2ccccc12 92.3%, Cn1nc(-c2ccccc2)c(CSc2cccc(Cl)c2)c1Cl 61.6%, CCc1ccc2nc3sc(C(=O)Nc4nnc(CC)s4)c(N)c3cc2c1 95.3%, Cc1cc(C)c(C2C3=C(Nc4c2c(C)nn4-c2ccccn2)c2ccccc2C3=O)c(C)c1 (stereo not drawn) 57.1%, O=C(NC(Cc1c[nH]c2ccccc12)C(=O)N/N=C/c1ccc(Br)cc1)c1cccs1 (stereo not drawn) 66.8%, O=[N+]([O-])c1cc(Br)c(O)c(/C=N/Nc2nc3ccccc3s2)c1 92%, O=[N+]([O-])c1c(NCCO)cc(Sc2nc3ccccc3s2)c2nonc12 51.8%, NC(N)=N/N=C/c1ccc(OCc2ccc(Cl)cc2Cl)cc1 50.8%, O=C(N/N=C/c1cc(Cl)cc([N+](=O)[O-])c1O)C(O)(c1ccccc1)c1ccccc1 94.7%
